# In PubChem BioAssay AID1942 (Johns Hopkins Ion Channel Center, 2009):
# Out of some 2,400 compounds screened, about 580 (24%) were called active. The list is a sample of the results. A number with no mark means an inactive call.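 Rule for the calls: active = activity change at or above the mean plus 3 SD of buffer wells without dofetilide, per plate; inactive = the rest.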
# Target: Potassium voltage-gated channel subfamily KQT member 2 (Rattus norvegicus) (UniProt O88943)
# Assay: rat KCNQ2 channel activation by compounds alone, confirmation, counter-screen for hERG block protector project, cell-based, CHO, FluxOR thallium flux (AID 1942);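 note: normalized value minus buffer-control mean plus three SD of buffer wells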
# Settings: CHO-KCNQ2 cells, FluxOR thallium flux fluorescence; at 10 µM; stronger effect = higher value
# Sequence of Potassium voltage-gated channel subfamily KQT member 2 (Rattus norvegicus) (O88943 whole entry, looked up): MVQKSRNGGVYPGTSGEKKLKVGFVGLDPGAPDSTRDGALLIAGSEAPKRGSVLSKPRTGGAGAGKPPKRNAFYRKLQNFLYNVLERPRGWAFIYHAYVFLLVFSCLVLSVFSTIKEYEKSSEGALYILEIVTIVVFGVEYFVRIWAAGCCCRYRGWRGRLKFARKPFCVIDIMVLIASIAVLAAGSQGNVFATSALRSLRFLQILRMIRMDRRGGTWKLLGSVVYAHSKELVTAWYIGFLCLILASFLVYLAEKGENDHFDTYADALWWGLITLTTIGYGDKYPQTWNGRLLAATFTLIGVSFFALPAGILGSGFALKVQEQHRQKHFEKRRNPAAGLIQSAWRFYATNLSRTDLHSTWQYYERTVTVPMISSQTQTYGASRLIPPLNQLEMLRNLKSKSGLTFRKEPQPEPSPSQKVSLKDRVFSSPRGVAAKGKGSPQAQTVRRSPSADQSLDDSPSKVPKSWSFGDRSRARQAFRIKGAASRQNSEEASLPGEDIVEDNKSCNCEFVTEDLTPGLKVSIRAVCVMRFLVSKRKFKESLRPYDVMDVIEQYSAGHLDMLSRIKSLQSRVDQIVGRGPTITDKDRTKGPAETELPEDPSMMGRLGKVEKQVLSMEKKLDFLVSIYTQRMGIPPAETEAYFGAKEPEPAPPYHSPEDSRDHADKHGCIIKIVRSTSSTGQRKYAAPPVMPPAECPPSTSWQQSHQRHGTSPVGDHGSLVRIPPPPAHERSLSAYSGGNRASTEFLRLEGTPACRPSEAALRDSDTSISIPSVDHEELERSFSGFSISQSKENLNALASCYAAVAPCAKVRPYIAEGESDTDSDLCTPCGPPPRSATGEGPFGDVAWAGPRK
row,SMILES,"activity change, less the hit threshold"
1,COc1cccc(-n2nc(C(=O)O)c3ccccc3c2=O)c1,3.7% (active)
2,Cc1cc(C)n(-c2nc(NCCCN(C)C)c3c4c(sc3n2)CCCC4)n1,-15.9%
3,CC(=O)c1c(N2CCCC2)[nH]c(-c2ccccc2)nc1=S,-6%
4,Cc1ccc(NC(=S)NC(=O)c2ccc(Br)o2)c(C)c1,8.1% (active)
5,Cc1ccc(S(=O)(=O)n2cnc3ccccc32)c(C)c1,-9%
6,C=CCN1C(=O)C(Cc2ccc(OCC)cc2)SC1=Nc1ccc(C(=O)O)cc1 (stereo unspecified),-15.5%
7,CCCCN(C(=O)CNC(=O)c1cccs1)C(C(=O)NC1CCCC1)c1ccncc1 (stereo unspecified),-7.8%
8,O=C(CCN1C(=O)/C(=C\C=C\c2ccccc2)SC1=S)Nc1cccc(C(=O)O)c1,-20.7%
9,O=C(Nc1nc(=O)c2ccccc2s1)c1ccc(Cl)cc1,-5.6%
10,Cc1ccc(S(=O)(=O)N2CCOCC2)cc1NC(=O)CSc1nc2ccccc2c(=O)n1Cc1ccccc1,-8.2%
11,COc1ccc2[nH]c3c(=O)n(CCN4CCOCC4)cnc3c2c1,-15.3%
12,Cc1cccc2nc(-c3cccnc3)c(NCCC(C)C)n12,-51.2%
13,COc1ccc(N(CC(=O)NCc2cccnc2)S(=O)(=O)c2ccccc2[N+](=O)[O-])c(OC)c1,-23.8%
14,COc1ccc(N(CC(=O)N2CCN(Cc3ccccc3)CC2)S(C)(=O)=O)cc1,-25.7%
15,Cc1ccc(O)c(C(=O)CC(=O)c2ccccc2Cl)c1,-13.5%
16,Cc1ccc(C)c(/C=C/C(=O)c2ccccc(=O)c2O)c1,29.3% (active)
17,Cc1nc(-c2nc(-c3c(C(=O)NNC(=O)c4ccc(Cl)cc4)noc3C)cs2)cs1,-1.2%
18,C=CCNC(=S)N/N=C(\C)c1ccc(OC)cc1,-13.1%
19,CSc1ccccc1-n1nnnc1SCC(=O)Nc1cc(C)ccc1C,-20.8%
20,O=C(NCCc1nnc2ccc(NCc3ccc(Cl)cc3)nn12)c1ccccc1,-7.7%
21,COc1cc(NC(=O)c2ccccc2OCc2ccccc2)cc(OC)c1OC,-26.8%

row,SMILES,"activity change, less the hit threshold"
1,O=C(NC(=S)N(Cc1ccccc1)Cc1ccccc1)c1ccccc1F,38.8% (active)
2,CC1(OC(=O)c2ccc(Cl)nc2)C(=O)C=C2C=C(c3ccc(C#N)cc3)OC=C2C1=O (stereo unspecified),-15.2%
3,CC(=O)Cn1c(=O)c2c(nc3n2CCCN3Cc2ccccc2)n(C)c1=O,-11.9%
4,CCN1CCN(CC(=O)c2ccc(OC)cc2)CC1,-18.4%
5,c1ccc2oc(-c3ccn[nH]3)cc2c1,-0.3%
6,O=[N+]([O-])c1cccc(/C=N/N=C\c2ccccc2)c1,-20.8%
7,O=C(NC(=S)Nc1ccccc1F)c1ccc(Br)o1,59.7% (active)
8,O=C(Nc1ccccc1)OCCCCCOC(=O)Nc1ccccc1,-18.2%
9,CCN1C(=O)C2(/C(=C(\O)c3ccc4c(c3)OCCO4)C(=O)C(=O)N2CCCOC)c2ccccc21 (stereo unspecified),-12.7%
10,CCOc1ccc2nc(/N=C/c3nc(-c4ccccc4)oc3O)sc2c1,-11.5%
11,CCN(CC)S(=O)(=O)c1cc(OC)ccc1N=Nc1ccc(O)c2ncccc12,44.8% (active)
12,O=c1oc2ccccc2c(Cl)c1CN1CCCCC1,8.6% (active)
13,CCCCNC(=O)c1onc(CSc2nc3ccccc3[nH]2)c1C(=O)NCCCC,-19%
14,CCCN(CCC)C(=S)NC(=O)c1ccc(-c2ccccc2)cc1,91.4% (active)
15,CCOC(=O)C1CCN(C(=O)CCS(=O)(=O)c2ccc3c(c2)CCN3C(=O)CC)CC1,-16.7%
16,CCOC(=O)C1CCCCN1Cc1ccc(F)cc1 (stereo unspecified),4.5% (active)
17,CCCn1c(SC(C)C(=O)N2CCOCC2)nc2ccc(Br)cc2c1=O (stereo unspecified),-15.9%
18,CC(NC(=O)c1ccc(F)cc1)c1ccc2c(c1)CCCC2 (stereo unspecified),26.1% (active)
19,CCCCC1C2=C(CCCC2=O)OC2=C1C(=O)CCC2,-25.6%
20,CC(Oc1ccc(Br)cc1Br)C(=O)Nc1cccnc1 (stereo unspecified),-16.3%
21,CCOC(=O)N1CCN(C(=O)CSc2nc3c([nH]c4ccccc43)c(=O)n2CC)CC1,-17.8%

row,SMILES,"activity change, less the hit threshold"
1,Cc1ccc(C)c(NC(=S)NC(=O)c2cncc(Br)c2)c1,-2.9%
2,Cc1ccc2c(c1)C1CN(C)CCC1N2C(=S)NC(=O)c1ccc(Br)cc1 (stereo unspecified),-7%
3,O=C(COc1ccc(Cl)cc1Cl)NC(=S)N1CCCc2ccccc21,-13.8%
4,COC(=O)c1cccc(/C=N/NC(N)=S)c1O,-2.4%
5,CCn1c(=S)[nH]c2sc3c(c2c1=O)CCCC3,49.6% (active)
6,CC(C)(C)C(=O)NC(=S)N1CCOCC1,-8%
7,Oc1c(Br)cc(Br)cc1C=Nc1ccc2[nH]ncc2c1,33% (active)
8,COC(=O)C1=C(C)NC2=C(C(=O)CCC2)C1c1ccc(-c2ccsc2C(=O)OC)o1 (stereo unspecified),53.7% (active)
9,CCc1ccc(NC(=S)Nc2cccc(OC)c2)cc1,-15.5%
10,Cc1ccc(NC(=O)C(=O)NNC(=O)c2cccs2)cc1,60.8% (active)
11,Cn1cnnc1SCC(=O)NCc1ccccc1,-24.1%
12,CC1=NNC(=O)C1CC(=O)N/N=C/C=C/c1ccccc1 (stereo unspecified),-21.4%
13,Oc1c(Cl)cc(Cl)cc1Sc1cc(Cl)cc(Cl)c1O,-1.7%
14,COC(=O)c1ccc(NN=Nc2ccc(C)cc2)cc1,-4.6%
15,NC(=O)c1nn2c(C(F)(F)F)cc(-c3ccccc3)nc2c1Br,-18.2%
16,CCOC(=O)C(=CNc1cc(C)ccc1[N+](=O)[O-])C(=O)OCC,-8.6%
17,Cc1cc(N2C(=O)C(O)=C(C(=O)c3cccs3)C2c2ccccc2)no1 (stereo unspecified),-22.8%
18,Cc1cccc(OCC(=O)NCc2nc(-c3ccccc3)no2)c1,-17.2%
19,S=c1nc[nH]c2c1sc1nc(-c3ccccc3)c3c(c12)CCCC3,-4.2%
